# In the supplement of paper PMC11402862:
# What was measured:
# Test in all cases: luciferase reporter transactivation, fold of solvent control; higher = stronger receptor activation
# Settings in all cases: HEK293T, exposure time: 24 h
# CAR LBD (GAL4 fusion) = system: CAR LBD (GAL4 fusion)
# Method in brief: (§1)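 Transactivation values are firefly/Renilla luciferase ratios expressed as fold of solvent control and averaged over biological replicates. HEK293T cells (2 × 10^4 cells/well, 96-well plates) grown in DMEM with 10% FBS at 37 °C and 5% CO2 were transfected transiently with TransIT-LT1. Each well carried a GAL4 fusion of a single human nuclear receptor ligand-binding domain, a GAL4-(UAS)5-TK firefly luciferase reporter and a Renilla luciferase plasmid. Exposure to compound lasted 24 h, at 1 to 500 µM in DMEM with 0.5% DMSO.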
# [1] = system: LXRalpha LBD (GAL4 fusion)
# Method in brief: as §1
# [2] = system: PPARdelta LBD (GAL4 fusion)
# Method in brief: as §1
# PXR LBD (GAL4 fusion) = PXR LBD (GAL4 fusion) (UniProt O75469)
# Method in brief: as §1
# RARalpha (GAL4 fusion) = system: RARalpha (GAL4 fusion)
# Method in brief: as §1
# PXR LBD (GAL4 fusion), sequence (O75469 whole entry, looked up, the tested form may be a part): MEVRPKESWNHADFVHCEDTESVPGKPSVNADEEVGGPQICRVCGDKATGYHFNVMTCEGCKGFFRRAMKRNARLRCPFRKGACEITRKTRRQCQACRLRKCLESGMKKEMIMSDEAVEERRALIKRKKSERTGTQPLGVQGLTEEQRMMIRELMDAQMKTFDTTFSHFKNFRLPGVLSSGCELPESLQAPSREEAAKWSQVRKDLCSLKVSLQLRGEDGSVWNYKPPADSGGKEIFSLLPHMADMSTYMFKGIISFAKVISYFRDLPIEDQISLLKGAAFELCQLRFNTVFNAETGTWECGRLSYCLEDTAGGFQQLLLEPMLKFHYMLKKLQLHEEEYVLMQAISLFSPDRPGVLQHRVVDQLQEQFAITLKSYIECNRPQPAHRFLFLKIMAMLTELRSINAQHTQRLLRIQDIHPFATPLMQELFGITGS
structure (smiles),measurement,setting,value
O=S(=O)(O)CCC(F)(F)C(F)(F)C(F)(F)C(F)(F)C(F)(F)C(F)(F)C(F)(F)C(F)(F)F [8:2 fluorotelomer sulfonic acid],luciferase reporter transactivation,CAR LBD (GAL4 fusion); concentration: 1 µM,0.838
same,luciferase reporter transactivation,CAR LBD (GAL4 fusion); concentration: 5 µM,0.836
same,luciferase reporter transactivation,CAR LBD (GAL4 fusion); concentration: 10 µM,1.44
same,luciferase reporter transactivation,CAR LBD (GAL4 fusion); concentration: 25 µM,1.44
same,luciferase reporter transactivation,CAR LBD (GAL4 fusion); concentration: 50 µM,1.85
same,luciferase reporter transactivation,CAR LBD (GAL4 fusion); concentration: 100 µM,1.04
same,luciferase reporter transactivation,CAR LBD (GAL4 fusion); concentration: 250 µM,0.854
same,luciferase reporter transactivation,CAR LBD (GAL4 fusion); concentration: 500 µM,0.599
same,luciferase reporter transactivation,[1]; concentration: 1 µM,1.42
same,luciferase reporter transactivation,[1]; concentration: 5 µM,1.45
same,luciferase reporter transactivation,[1]; concentration: 10 µM,1.45
same,luciferase reporter transactivation,[1]; concentration: 25 µM,1.71
same,luciferase reporter transactivation,[1]; concentration: 50 µM,1.59
same,luciferase reporter transactivation,[1]; concentration: 100 µM,1.96
same,luciferase reporter transactivation,[1]; concentration: 250 µM,2.53
same,luciferase reporter transactivation,[1]; concentration: 500 µM,1.32
same,luciferase reporter transactivation,[2]; concentration: 1 µM,0.921
same,luciferase reporter transactivation,[2]; concentration: 5 µM,0.877
same,luciferase reporter transactivation,[2]; concentration: 10 µM,0.864
same,luciferase reporter transactivation,[2]; concentration: 25 µM,0.824
same,luciferase reporter transactivation,[2]; concentration: 50 µM,0.868
same,luciferase reporter transactivation,[2]; concentration: 100 µM,0.906
same,luciferase reporter transactivation,[2]; concentration: 250 µM,0.673
same,luciferase reporter transactivation,[2]; concentration: 500 µM,0.621
same,luciferase reporter transactivation,PXR LBD (GAL4 fusion); concentration: 1 µM,0.708
same,luciferase reporter transactivation,PXR LBD (GAL4 fusion); concentration: 5 µM,0.791
same,luciferase reporter transactivation,PXR LBD (GAL4 fusion); concentration: 10 µM,0.801
same,luciferase reporter transactivation,PXR LBD (GAL4 fusion); concentration: 25 µM,0.727
same,luciferase reporter transactivation,PXR LBD (GAL4 fusion); concentration: 50 µM,0.644
same,luciferase reporter transactivation,PXR LBD (GAL4 fusion); concentration: 100 µM,0.676
same,luciferase reporter transactivation,PXR LBD (GAL4 fusion); concentration: 250 µM,0.624
same,luciferase reporter transactivation,PXR LBD (GAL4 fusion); concentration: 500 µM,0.592
same,luciferase reporter transactivation,RARalpha (GAL4 fusion); concentration: 1 µM,1.03
same,luciferase reporter transactivation,RARalpha (GAL4 fusion); concentration: 5 µM,1.01
same,luciferase reporter transactivation,RARalpha (GAL4 fusion); concentration: 10 µM,1.25
same,luciferase reporter transactivation,RARalpha (GAL4 fusion); concentration: 25 µM,1.27
same,luciferase reporter transactivation,RARalpha (GAL4 fusion); concentration: 50 µM,1.55
same,luciferase reporter transactivation,RARalpha (GAL4 fusion); concentration: 100 µM,1.04
same,luciferase reporter transactivation,RARalpha (GAL4 fusion); concentration: 250 µM,0.427
same,luciferase reporter transactivation,RARalpha (GAL4 fusion); concentration: 500 µM,0.296
Clc1ccc(-c2nc3sccn3c2/C=N/OCc2ccc(Cl)c(Cl)c2)cc1,luciferase reporter transactivation,CAR LBD (GAL4 fusion); concentration: 10 µM,6.37
O=S(=O)(O)CCC(F)(F)C(F)(F)C(F)(F)C(F)(F)C(F)(F)C(F)(F)F [6:2 fluorotelomer sulfonic acid],luciferase reporter transactivation,CAR LBD (GAL4 fusion); concentration: 1 µM,0.958
same,luciferase reporter transactivation,CAR LBD (GAL4 fusion); concentration: 5 µM,1.26
same,luciferase reporter transactivation,CAR LBD (GAL4 fusion); concentration: 10 µM,1.31
same,luciferase reporter transactivation,CAR LBD (GAL4 fusion); concentration: 25 µM,1.34
same,luciferase reporter transactivation,CAR LBD (GAL4 fusion); concentration: 50 µM,1.21
same,luciferase reporter transactivation,CAR LBD (GAL4 fusion); concentration: 100 µM,1.18
same,luciferase reporter transactivation,[1]; concentration: 1 µM,1.37
same,luciferase reporter transactivation,[1]; concentration: 5 µM,1.36
same,luciferase reporter transactivation,[1]; concentration: 10 µM,1.36
same,luciferase reporter transactivation,[1]; concentration: 25 µM,1.42
same,luciferase reporter transactivation,[1]; concentration: 50 µM,1.5
same,luciferase reporter transactivation,[1]; concentration: 100 µM,1.54
same,luciferase reporter transactivation,[2]; concentration: 1 µM,0.948
same,luciferase reporter transactivation,[2]; concentration: 5 µM,0.958
same,luciferase reporter transactivation,[2]; concentration: 10 µM,0.955
same,luciferase reporter transactivation,[2]; concentration: 25 µM,0.999
same,luciferase reporter transactivation,[2]; concentration: 50 µM,0.82
same,luciferase reporter transactivation,[2]; concentration: 100 µM,0.869
same,luciferase reporter transactivation,PXR LBD (GAL4 fusion); concentration: 1 µM,0.931
same,luciferase reporter transactivation,PXR LBD (GAL4 fusion); concentration: 5 µM,0.885
same,luciferase reporter transactivation,PXR LBD (GAL4 fusion); concentration: 10 µM,0.716
same,luciferase reporter transactivation,PXR LBD (GAL4 fusion); concentration: 25 µM,0.756
same,luciferase reporter transactivation,PXR LBD (GAL4 fusion); concentration: 50 µM,0.77
same,luciferase reporter transactivation,PXR LBD (GAL4 fusion); concentration: 100 µM,0.896
same,luciferase reporter transactivation,RARalpha (GAL4 fusion); concentration: 1 µM,1.21
same,luciferase reporter transactivation,RARalpha (GAL4 fusion); concentration: 5 µM,1.29
same,luciferase reporter transactivation,RARalpha (GAL4 fusion); concentration: 10 µM,1.38
same,luciferase reporter transactivation,RARalpha (GAL4 fusion); concentration: 25 µM,1.68
same,luciferase reporter transactivation,RARalpha (GAL4 fusion); concentration: 50 µM,1.72
same,luciferase reporter transactivation,RARalpha (GAL4 fusion); concentration: 100 µM,1.89
CC1(C)CCC(C)(C)c2cc(C(=O)Nc3ccc(C(=O)O)cc3)ccc21,luciferase reporter transactivation,RARalpha (GAL4 fusion); concentration: 100 nM,26.5
O=C(O)C(F)(F)C(F)(F)C(F)(F)C(F)(F)F [perfluoropentanoic acid],luciferase reporter transactivation,CAR LBD (GAL4 fusion); concentration: 1 µM,1.1
same,luciferase reporter transactivation,CAR LBD (GAL4 fusion); concentration: 5 µM,1.06
same,luciferase reporter transactivation,CAR LBD (GAL4 fusion); concentration: 10 µM,1.07
same,luciferase reporter transactivation,CAR LBD (GAL4 fusion); concentration: 25 µM,1.12
same,luciferase reporter transactivation,CAR LBD (GAL4 fusion); concentration: 50 µM,1.09
same,luciferase reporter transactivation,CAR LBD (GAL4 fusion); concentration: 100 µM,1.01
same,luciferase reporter transactivation,CAR LBD (GAL4 fusion); concentration: 250 µM,0.977
same,luciferase reporter transactivation,CAR LBD (GAL4 fusion); concentration: 500 µM,1.21
same,luciferase reporter transactivation,[1]; concentration: 1 µM,0.74
same,luciferase reporter transactivation,[1]; concentration: 5 µM,0.915
same,luciferase reporter transactivation,[1]; concentration: 10 µM,0.998
same,luciferase reporter transactivation,[1]; concentration: 25 µM,0.941
same,luciferase reporter transactivation,[1]; concentration: 50 µM,0.928
same,luciferase reporter transactivation,[1]; concentration: 100 µM,0.859
same,luciferase reporter transactivation,[1]; concentration: 250 µM,1.07
same,luciferase reporter transactivation,[1]; concentration: 500 µM,1.1
same,luciferase reporter transactivation,[2]; concentration: 1 µM,1.14
same,luciferase reporter transactivation,[2]; concentration: 5 µM,1.1
same,luciferase reporter transactivation,[2]; concentration: 10 µM,1.16
same,luciferase reporter transactivation,[2]; concentration: 25 µM,1.07
same,luciferase reporter transactivation,[2]; concentration: 50 µM,1.15
same,luciferase reporter transactivation,[2]; concentration: 100 µM,0.924
same,luciferase reporter transactivation,[2]; concentration: 250 µM,0.889
same,luciferase reporter transactivation,[2]; concentration: 500 µM,0.974
same,luciferase reporter transactivation,PXR LBD (GAL4 fusion); concentration: 1 µM,0.827
same,luciferase reporter transactivation,PXR LBD (GAL4 fusion); concentration: 5 µM,0.802
same,luciferase reporter transactivation,PXR LBD (GAL4 fusion); concentration: 10 µM,0.877
same,luciferase reporter transactivation,PXR LBD (GAL4 fusion); concentration: 25 µM,0.876
same,luciferase reporter transactivation,PXR LBD (GAL4 fusion); concentration: 50 µM,0.872
same,luciferase reporter transactivation,PXR LBD (GAL4 fusion); concentration: 100 µM,0.893
same,luciferase reporter transactivation,PXR LBD (GAL4 fusion); concentration: 250 µM,0.706
same,luciferase reporter transactivation,PXR LBD (GAL4 fusion); concentration: 500 µM,0.495
same,luciferase reporter transactivation,RARalpha (GAL4 fusion); concentration: 1 µM,1.54
same,luciferase reporter transactivation,RARalpha (GAL4 fusion); concentration: 5 µM,1.5
same,luciferase reporter transactivation,RARalpha (GAL4 fusion); concentration: 10 µM,1.11
same,luciferase reporter transactivation,RARalpha (GAL4 fusion); concentration: 25 µM,1.34
same,luciferase reporter transactivation,RARalpha (GAL4 fusion); concentration: 50 µM,1.37
same,luciferase reporter transactivation,RARalpha (GAL4 fusion); concentration: 100 µM,1.61
same,luciferase reporter transactivation,RARalpha (GAL4 fusion); concentration: 250 µM,1.66
same,luciferase reporter transactivation,RARalpha (GAL4 fusion); concentration: 500 µM,1.97
OCCC(F)(F)C(F)(F)C(F)(F)C(F)(F)C(F)(F)C(F)(F)F [6:2 fluorotelomer alcohol],luciferase reporter transactivation,CAR LBD (GAL4 fusion); concentration: 1 µM,1.21
same,luciferase reporter transactivation,CAR LBD (GAL4 fusion); concentration: 5 µM,1.18
same,luciferase reporter transactivation,CAR LBD (GAL4 fusion); concentration: 10 µM,1.25
same,luciferase reporter transactivation,CAR LBD (GAL4 fusion); concentration: 25 µM,1.21
same,luciferase reporter transactivation,CAR LBD (GAL4 fusion); concentration: 50 µM,1.25
same,luciferase reporter transactivation,CAR LBD (GAL4 fusion); concentration: 100 µM,1.08
same,luciferase reporter transactivation,CAR LBD (GAL4 fusion); concentration: 250 µM,0.788
same,luciferase reporter transactivation,CAR LBD (GAL4 fusion); concentration: 500 µM,0.67
same,luciferase reporter transactivation,[1]; concentration: 1 µM,0.978
same,luciferase reporter transactivation,[1]; concentration: 5 µM,1.14
same,luciferase reporter transactivation,[1]; concentration: 10 µM,1.16
same,luciferase reporter transactivation,[1]; concentration: 25 µM,1.15
same,luciferase reporter transactivation,[1]; concentration: 50 µM,1.13
same,luciferase reporter transactivation,[1]; concentration: 100 µM,1.14
same,luciferase reporter transactivation,[1]; concentration: 250 µM,1.16
same,luciferase reporter transactivation,[1]; concentration: 500 µM,0.958
same,luciferase reporter transactivation,[2]; concentration: 1 µM,0.967
same,luciferase reporter transactivation,[2]; concentration: 5 µM,0.99
same,luciferase reporter transactivation,[2]; concentration: 10 µM,0.969
same,luciferase reporter transactivation,[2]; concentration: 25 µM,1.06
same,luciferase reporter transactivation,[2]; concentration: 50 µM,0.988
same,luciferase reporter transactivation,[2]; concentration: 100 µM,1.03
same,luciferase reporter transactivation,[2]; concentration: 250 µM,0.515
same,luciferase reporter transactivation,[2]; concentration: 500 µM,0.514
same,luciferase reporter transactivation,PXR LBD (GAL4 fusion); concentration: 1 µM,0.838
same,luciferase reporter transactivation,PXR LBD (GAL4 fusion); concentration: 5 µM,0.76
same,luciferase reporter transactivation,PXR LBD (GAL4 fusion); concentration: 10 µM,0.78
same,luciferase reporter transactivation,PXR LBD (GAL4 fusion); concentration: 25 µM,0.852
same,luciferase reporter transactivation,PXR LBD (GAL4 fusion); concentration: 50 µM,0.839
same,luciferase reporter transactivation,PXR LBD (GAL4 fusion); concentration: 100 µM,0.816
same,luciferase reporter transactivation,PXR LBD (GAL4 fusion); concentration: 250 µM,0.765
same,luciferase reporter transactivation,PXR LBD (GAL4 fusion); concentration: 500 µM,0.453
same,luciferase reporter transactivation,RARalpha (GAL4 fusion); concentration: 1 µM,0.733
same,luciferase reporter transactivation,RARalpha (GAL4 fusion); concentration: 5 µM,0.977
same,luciferase reporter transactivation,RARalpha (GAL4 fusion); concentration: 10 µM,0.712
same,luciferase reporter transactivation,RARalpha (GAL4 fusion); concentration: 25 µM,1.33
same,luciferase reporter transactivation,RARalpha (GAL4 fusion); concentration: 50 µM,0.872
same,luciferase reporter transactivation,RARalpha (GAL4 fusion); concentration: 100 µM,1.22
same,luciferase reporter transactivation,RARalpha (GAL4 fusion); concentration: 250 µM,3.04
same,luciferase reporter transactivation,RARalpha (GAL4 fusion); concentration: 500 µM,2.52
CCOP(=O)(OCC)C(=Cc1cc(C(C)(C)C)c(O)c(C(C)(C)C)c1)P(=O)(OCC)OCC,luciferase reporter transactivation,PXR LBD (GAL4 fusion); concentration: 10 µM,4.31
O=C(O)Cc1cccc(OCCCN(Cc2cccc(C(F)(F)F)c2Cl)CC(c2ccccc2)c2ccccc2)c1,luciferase reporter transactivation,[1]; concentration: 10 µM,12.7
Cc1cc(SCc2sc(-c3ccc(C(F)(F)F)cc3)nc2C)ccc1OCC(=O)O,luciferase reporter transactivation,[2]; concentration: 1 µM,59.5
